# PubChem BioAssay (NCATS)
# Results filed as inconclusive are left out. Entries that show only a call come without a potency. The source holds several records for some structures; these can differ, active in one and inactive in another. The source made the active and inactive calls. Calls follow the shape of the dose curve; as a rule, active = well fitted curve in the direction sought with a large enough effect; inconclusive = small, poorly fitted or top-dose-only effect, or another doubt; inactive = no such curve, though single readings can be large; an effect the other way counts as inactive or inconclusive.
# Biological target: Metallo-beta-lactamase type 2 (Klebsiella pneumoniae) (UniProt C7C422)
# Assay: qHTS to identify inhibitors of the New Delhi Metallo-beta-lactamase (NDM): assay validation screen against the NCATS LOPAC Collection (AID 1794843);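 also: nitrocefin turnover by NDM-1 measured as 485 nm absorbance at plateau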
# Conditions: NDM-1 enzyme, nitrocefin hydrolysis, absorbance 485 nm; series mostly up to 38.4 µM
# How it was run: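 Enzyme 2 nM final, 50 mM HEPES pH 7.0, 1 uM ZnSO4, 0.01% Tween20; cpds in DMSO, preincub w/ enzyme; + nitrocefin (50 uM stock); A485 at plateau; no-enzyme column as blank.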
# Metallo-beta-lactamase type 2 (Klebsiella pneumoniae), sequence (C7C422 whole entry, looked up): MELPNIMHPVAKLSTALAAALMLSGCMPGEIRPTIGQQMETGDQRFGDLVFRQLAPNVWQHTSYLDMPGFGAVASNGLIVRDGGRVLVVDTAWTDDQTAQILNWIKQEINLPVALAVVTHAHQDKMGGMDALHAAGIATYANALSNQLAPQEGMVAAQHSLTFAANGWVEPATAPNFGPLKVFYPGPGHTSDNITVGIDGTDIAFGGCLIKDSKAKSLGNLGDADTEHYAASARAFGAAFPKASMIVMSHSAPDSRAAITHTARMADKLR
row,Structure (SMILES),outcome
1,CCOC(=O)N1CCC(=C2c3ccc(Cl)cc3CCc3cccnc32)CC1,inactive
2,Cc1[nH]c(=O)c(C#N)cc1-c1ccc2nccn2c1,inactive
3,Cc1cn[nH]c1,inactive
4,CCCC(CCC)C(=O)O,inactive
5,NC[C@H](O)c1ccc(O)c(O)c1,inactive
6,CN1CCN(CCCN2c3ccccc3Sc3ccc(C(F)(F)F)cc32)CC1,inactive
7,CC(=O)Oc1ccccc1C(=O)O,inactive
8,Cc1cccc(-c2[nH]c(C(C)(C)C)nc2-c2ccc3nccnc3c2)n1,inactive
9,CC(C)C[C@H](NC(=O)[C@@H](O)[C@H](N)Cc1ccccc1)C(=O)O,inactive
10,Nc1nc2ccc(OC(F)(F)F)cc2s1,inactive
11,Cc1cnc(NC(=O)C2=C(O)c3ccccc3S(=O)(=O)N2C)s1,inactive
12,C[C@]12CCC(=O)C=C1CC[C@@H]1[C@@H]2[C@@H](O)C[C@@]2(C)[C@H]1CC[C@]2(O)C(=O)CO,inactive
13,NS(=O)(=O)c1cc2c(cc1Cl)NC=NS2(=O)=O,inactive
14,Cc1[nH]c(=O)c(C#N)cc1-c1ccncc1,inactive
15,Oc1ccc(C2CNCCc3c2cc(O)c(O)c3Cl)cc1 (centres undefined),inactive
16,O=C1CCc2cc(OCCCCc3nnnn3C3CCCCC3)ccc2N1,inactive
17,CC(C[N+](C)(C)C)OC(N)=O (centres undefined),inactive
18,NC(N)=NC(=O)c1nc(Cl)c(N)nc1N,inactive

# Biological target: Glutathione peroxidase 1 (Homo sapiens) (UniProt P07203)
# Assay: Primary qHTS Assay for Inhibitors of Recombinant Selenoprotein Glutathione Peroxidase 1 (GPX1) (AID 1845191); also: nearly all actives have a fitted effect of over 65% in size; also: potency is read from the fitted curve at half-maximal effect
# Conditions: recombinant GPX1, GR-coupled NADPH fluorescence, 15 min; series mostly up to 48.8 µM
# How it was run: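 GPX1 10 nM, GR 100 nM, GSH 1 mM, NADPH 0.5 mM, CHP 0.5 mM (final). 30-min cpd preincubation, RT. Ex340/Em450 read t=0, t=15 min.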
# Glutathione peroxidase 1 (Homo sapiens), sequence (P07203 whole entry, looked up): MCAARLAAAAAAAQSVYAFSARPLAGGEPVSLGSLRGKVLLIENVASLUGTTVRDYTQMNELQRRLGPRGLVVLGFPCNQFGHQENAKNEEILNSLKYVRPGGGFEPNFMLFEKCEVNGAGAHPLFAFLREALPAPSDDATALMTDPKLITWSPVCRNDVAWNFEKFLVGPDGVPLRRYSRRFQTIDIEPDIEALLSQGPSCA
row,Structure (SMILES),Potency
1,c1ccc(-c2nn3c(c2-c2ccnc4cc(OCCN5CCOCC5)ccc24)CCC3)nc1,inactive
2,Cc1[nH]c(=O)c(C#N)cc1-c1ccc2nccn2c1,inactive
3,C/C(=C\C(=O)Nc1ccccc1C(=O)O)c1ccc2ccccc2c1,inactive
4,Cc1cn[nH]c1,inactive
5,C[C@]1(c2nc3c(C(N)=O)cccc3[nH]2)CCCN1,inactive
6,Nc1ncnc2nc(-c3ccc(N4CCOCC4)nc3)cc(-c3cccc(Br)c3)c12,inactive
7,NC(=O)C1CCCc2c1[nH]c1ccc(Cl)cc21 (centres undefined),inactive
8,O=C1[C@H](Cc2ccc(O)cc2)N2C(=O)CCN(C(=O)NCc3ccccc3)[C@H]2CN1Cc1cccc2ccccc12,inactive
9,Nc1nccc(-c2ccc3noc(-c4ccc(Cl)cc4)c3c2)n1,inactive
10,Cc1ccc(NC(=O)c2cccc(C(C)(C)C#N)c2)cc1Nc1ccc2ncn(C)c(=O)c2c1,inactive
11,COc1ccc2nc(S(=O)Cc3ncc(C)c(OC)c3C)[nH]c2c1 (centres undefined),5.08 µM (active) and inactive
12,Cc1c(C)c2c(c(C)c1O)CCC(C)(COc1ccc(CC3SC(=O)NC3=O)cc1)O2 (centres undefined),inactive
13,COc1ccccc1-c1cccc(-c2c(O)c3cc(C#N)c(Cl)cc3[nH]c2=O)c1,inactive
14,Cc1cccc(-c2[nH]c(C(C)(C)C)nc2-c2ccc3nccnc3c2)n1,inactive
15,CC(=O)NC(C)c1ccc(Oc2ccc(OC(C)C)cc2)cc1 (centres undefined),inactive
16,CC(C)C[C@H](NC(=O)[C@@H](O)[C@H](N)Cc1ccccc1)C(=O)O,inactive
17,Nc1nc2ccc(OC(F)(F)F)cc2s1,inactive
18,Cc1[nH]c(=O)c(C#N)cc1-c1ccncc1,inactive
19,CC(C[N+](C)(C)C)OC(N)=O (centres undefined),inactive
20,NC(N)=NC(=O)c1nc(Cl)c(N)nc1N,inactive
21,CN([C@@H](Cc1ccc(OS(=O)(=O)c2cccc3cnccc23)cc1)C(=O)N1CCN(c2ccccc2)CC1)S(=O)(=O)c1cccc2cnccc12,inactive
22,CCCCCCCc1ccc(CCc2cccc(O)c2C(=O)O)cc1,inactive
23,Cc1cc(-c2ccc(CC(=O)Nc3ccc(-c4cccnc4)cc3)cc2)ccn1,inactive
24,COc1cc(Oc2ccnc3cc(OC)c(OC)cc23)ccc1NC(=O)NC(C)c1nccs1 (centres undefined),inactive

# Biological target: Phospholipid hydroperoxide glutathione peroxidase GPX4 (Homo sapiens) (UniProt P36969)
# Assay: Primary qHTS Assay for Inhibitors of Recombinant Selenoprotein Glutathione Peroxidase 4 (GPX4) (AID 1845192); also: nearly all actives have a fitted effect of over 65% in size; also: potency is read from the fitted curve at half-maximal effect
# Conditions: recombinant GPX4, GR-coupled NADPH fluorescence, 15 min; series mostly up to 50 µM
# How it was run: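 qHTS, GR-coupled: GPX4 200 nM + cpd 30 min RT → GSH 1 mM, NADPH 0.5 mM, GR 100 nM → CHP 0.5 mM start; fluor 340/450 at t0 and t15 min; no-enzyme wells as control.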
# Phospholipid hydroperoxide glutathione peroxidase GPX4 (Homo sapiens), sequence (P36969 whole entry, looked up): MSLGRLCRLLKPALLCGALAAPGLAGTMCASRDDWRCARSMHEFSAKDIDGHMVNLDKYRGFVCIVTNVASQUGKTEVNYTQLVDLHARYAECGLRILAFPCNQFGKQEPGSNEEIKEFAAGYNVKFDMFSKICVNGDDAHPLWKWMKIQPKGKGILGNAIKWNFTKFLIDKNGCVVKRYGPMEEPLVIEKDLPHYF
row,Structure (SMILES),Potency
1,c1ccc(-c2nn3c(c2-c2ccnc4cc(OCCN5CCOCC5)ccc24)CCC3)nc1,inactive
2,CCOC(=O)N1CCC(=C2c3ccc(Cl)cc3CCc3cccnc32)CC1,inactive
3,Cc1[nH]c(=O)c(C#N)cc1-c1ccc2nccn2c1,inactive
4,C/C(=C\C(=O)Nc1ccccc1C(=O)O)c1ccc2ccccc2c1,18 µM (active)
5,Cc1cn[nH]c1,inactive
6,C[C@]1(c2nc3c(C(N)=O)cccc3[nH]2)CCCN1,inactive
7,CCCC(CCC)C(=O)O,inactive
8,Nc1ncnc2nc(-c3ccc(N4CCOCC4)nc3)cc(-c3cccc(Br)c3)c12,inactive
9,NC[C@H](O)c1ccc(O)c(O)c1,inactive
10,CN1CCN(CCCN2c3ccccc3Sc3ccc(C(F)(F)F)cc32)CC1,inactive
11,NC(=O)C1CCCc2c1[nH]c1ccc(Cl)cc21 (centres undefined),inactive
12,O=C1[C@H](Cc2ccc(O)cc2)N2C(=O)CCN(C(=O)NCc3ccccc3)[C@H]2CN1Cc1cccc2ccccc12,inactive
13,Cc1ccc(NC(=O)c2cccc(C(C)(C)C#N)c2)cc1Nc1ccc2ncn(C)c(=O)c2c1,inactive
14,COc1ccc2nc(S(=O)Cc3ncc(C)c(OC)c3C)[nH]c2c1 (centres undefined),11.4 µM (active)
15,Cc1c(C)c2c(c(C)c1O)CCC(C)(COc1ccc(CC3SC(=O)NC3=O)cc1)O2 (centres undefined),inactive
16,CC(=O)Oc1ccccc1C(=O)O,inactive

row,Structure (SMILES),Potency
1,Cc1cccc(-c2[nH]c(C(C)(C)C)nc2-c2ccc3nccnc3c2)n1,inactive
2,CC(=O)NC(C)c1ccc(Oc2ccc(OC(C)C)cc2)cc1 (centres undefined),inactive
3,CC(C)C[C@H](NC(=O)[C@@H](O)[C@H](N)Cc1ccccc1)C(=O)O,inactive
4,Nc1nc2ccc(OC(F)(F)F)cc2s1,inactive
5,Cc1cnc(NC(=O)C2=C(O)c3ccccc3S(=O)(=O)N2C)s1,inactive
6,C[C@]12CCC(=O)C=C1CC[C@@H]1[C@@H]2[C@@H](O)C[C@@]2(C)[C@H]1CC[C@]2(O)C(=O)CO,inactive
7,NS(=O)(=O)c1cc2c(cc1Cl)NC=NS2(=O)=O,inactive
8,Cc1[nH]c(=O)c(C#N)cc1-c1ccncc1,inactive
9,Oc1ccc(C2CNCCc3c2cc(O)c(O)c3Cl)cc1 (centres undefined),inactive
10,O=C1CCc2cc(OCCCCc3nnnn3C3CCCCC3)ccc2N1,inactive
11,CC(C[N+](C)(C)C)OC(N)=O (centres undefined),inactive
12,NC(N)=NC(=O)c1nc(Cl)c(N)nc1N,inactive
13,CN([C@@H](Cc1ccc(OS(=O)(=O)c2cccc3cnccc23)cc1)C(=O)N1CCN(c2ccccc2)CC1)S(=O)(=O)c1cccc2cnccc12,inactive
14,CCCCCCCc1ccc(CCc2cccc(O)c2C(=O)O)cc1,20.2 µM (active)
15,Cc1cc(-c2ccc(CC(=O)Nc3ccc(-c4cccnc4)cc3)cc2)ccn1,inactive
16,COc1cc(Oc2ccnc3cc(OC)c(OC)cc23)ccc1NC(=O)NC(C)c1nccs1 (centres undefined),inactive
